One experiment deals with FXR:RXRa (NR concentration 270 nM, RXRa partner concentration 90 nM). In words: PBM binding z-score (relative to random genomic background probes); higher = stronger binding; sequences stand for … in GC…GCGATTGACAGCGTAGAATGAAGG
Put shortly:
(§1)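 Random background probes are the reference for binding z-scores. These scores derive from regression-normalized fluorescence on custom Agilent 4×180K protein-binding microarrays incubated 1 h with ligand-free nuclear receptor dimers. Binding was detected with antibodies against each partner (one per run).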
For TGAATCAGGTTATAAGATCAGGGAACGTTGCAAA, the PBM binding z-score was determined as 0.101.

In the case of ACTAGCAGGCCAGGTTTGGGTCACTCAAACAAAG, the PBM binding z-score was -0.191.

Turning to TCTTGTAGATCAAAAGGAGGTTAAGAAAGATCGA, the PBM binding z-score was 0.895.

Sequence TTACCAAGGTGAAAGGACGTTGATGCACGCCTTG displayed a PBM binding z-score of 0.449.

In turn, ATCGAAAGGTAGTGAGGTGAGTATACAGAAAGGC registered a PBM binding z-score of 0.0464.

ACTAGCAGGCCAAGTTTGGGTCAATCAAACAAAG: the PBM binding z-score was 0.471.

CGAACTAGGTCATTGACAGGAGAGTGAATAGTAA yielded a PBM binding z-score of 4.67.

In turn, GCATATAGGTAATACAAGGGGAAAGTCCGATTGT registered a PBM binding z-score of 0.256.

In turn, CAAACTAGGTCAAGGTCATAGTCGGTTTGTGCCA yielded a PBM binding z-score of 6.58.

For the sequence CAAACTAGCTCAAAGGTCAAAGTCGAGCCAACCA, the PBM binding z-score is 5.95.

In turn, TAGCTTAGGTCATTGGGCCAGTATAGTACGCATC registered a PBM binding z-score of 4.59.

TGAATGAGGTTAAAGATCGGGGAACGTGGCGTCG: the PBM binding z-score came to 2.84.

As for CAGCCTAGATCAGGGCCAGTATAGGAGGAACGTT, the PBM binding z-score was -0.83.

The sequence ACTATTAGTTGAGACAAGGGCAACCGATAGGTTG gave a PBM binding z-score of 0.264.

GGAACGAGGGCATTCGAGTTGGTAGCATGGCGAT had a PBM binding z-score of 0.825.

The sequence ATCTCTAGGTAAAAATTCAGTGAATCCCGAGGAT came in with a PBM binding z-score of 0.0972.

With CCTACAGGGCCACGAAAGGTCATTGATTCAGTGA, the PBM binding z-score was 4.09.

As to CGTCCAAGGTCAATGCTAGGTCAGTGAGAGCATT, the PBM binding z-score was determined as 6.44.

The test system of another experiment is LXRa:RXRa (NR concentration 270 nM, RXRa partner concentration 90 nM). Described as above. Put shortly: as §1
With TCTTGCAGATCAAAGGTTAAGAAAGCCGAAGCCT, the PBM binding z-score was found to be 1.61.

In the case of CCGAGTGGGTTATGGGGCATTCAGGCAACGGTGA, the PBM binding z-score is 0.155.

In turn, ATCTCTAGGTAAAGTTCACTGAAAGATCGATAGA yielded a PBM binding z-score of 3.16.

For TGAATGAGGTGATAAGATCAGGGAACGTTGCAAA, the PBM binding z-score was -0.0507.

AGCATGAGGTTATACGTAGATCAGGGAAGAAAGT returned a PBM binding z-score of 1.8.

AGTCGAAGTTCAGGACGAGGTAACGTAAAGCACG: the PBM binding z-score was determined as 1.05.

Turning to CCGACTGGGACATAAGGTTACCATAAGCCAGCCC, the PBM binding z-score came out at 2.04.

ATACCAAGGTGGTCGTGAGGTCGTTGATACTAAC gave a PBM binding z-score of 0.821.

Consider AAAATGAGGTTATTAAGATCAGGGAATTGCGGTC, for which the PBM binding z-score came to 1.63.

For GCTGCTAGGTCAGTTTGGTCAGCTAACGGGTACG, the PBM binding z-score stood at 0.563.

Take TCATGTAGGTAAAGGTGAAAGTCGAACGATATGA: the PBM binding z-score turned out to be 1.11.

Consider CAAACTAGTTCACCGGAAGGTCAAAGTCCGCATG, for which the PBM binding z-score worked out at 4.89.

In turn, CGTCCAAGTTCAGAGAGGTCAGTGAATGCCGAGT came in with a PBM binding z-score of 3.64.

Consider CCTCGGAGGACTACAGGAGGTCAGAGCTGCCAGA, for which the PBM binding z-score came to 3.27.

For the sequence TGAATGAGGTTATAAGCTCAGGGAACGTTGCAAA, the PBM binding z-score amounted to 0.975.

As to CGTCCAAGTTCAGCAGGTCAGTGAAAGCGACGTG, the PBM binding z-score came out at 2.06.

In turn, AATGCAGGGTCACTAGGCCAGAGTAGGTACGAAT had a PBM binding z-score of 4.62.

Consider TAGTCTAGGTCATGGGCCAGTATACCACGCGAAC, for which the PBM binding z-score amounted to 3.68.

The sequence CGAACTGGGTCATTGACAGGACAGTGAATAGTAA displayed a PBM binding z-score of 1.97.

For the sequence AGAACGACGGCACGCTGAGTTGATAGCAGAGTAG, the PBM binding z-score was -0.427.

With TAGCCTACGTCAGATCGGGCCAGTATACGCTATA, the PBM binding z-score is -0.971.

TAAGACAGGTGAAGGTAACTCAGGTACGCAGTCG came in with a PBM binding z-score of 1.42.

Regarding TGAATCAGGTTATAAGATCAGGGAACGTTGCAAA, the PBM binding z-score is 0.162.

With ACTAGCAGGCCAGGTTTGGGTCACTCAAACAAAG, the PBM binding z-score was -0.164.

Regarding TCTTGTAGATCAAAAGGAGGTTAAGAAAGATCGA, the PBM binding z-score is 1.83.

TTACCAAGGTGAAAGGACGTTGATGCACGCCTTG: the PBM binding z-score came to 0.351.

With ATCGAAAGGTAGTGAGGTGAGTATACAGAAAGGC, the PBM binding z-score was -0.187.

Sequence ACTAGCAGGCCAAGTTTGGGTCAATCAAACAAAG yielded a PBM binding z-score of 0.228.

In turn, CGAACTAGGTCATTGACAGGAGAGTGAATAGTAA gave a PBM binding z-score of 2.65.

GCATATAGGTAATACAAGGGGAAAGTCCGATTGT showed a PBM binding z-score of 0.159.

In turn, CAAACTAGGTCAAGGTCATAGTCGGTTTGTGCCA displayed a PBM binding z-score of 5.31.

In the case of CAAACTAGCTCAAAGGTCAAAGTCGAGCCAACCA, the PBM binding z-score worked out at 5.85.

Consider TAGCTTAGGTCATTGGGCCAGTATAGTACGCATC, for which the PBM binding z-score stood at 4.02.

The sequence TGAATGAGGTTAAAGATCGGGGAACGTGGCGTCG had a PBM binding z-score of 2.61.

As for CAGCCTAGATCAGGGCCAGTATAGGAGGAACGTT, the PBM binding z-score is -0.998.

Regarding ACTATTAGTTGAGACAAGGGCAACCGATAGGTTG, the PBM binding z-score is -0.00254.

In turn, GGAACGAGGGCATTCGAGTTGGTAGCATGGCGAT registered a PBM binding z-score of 0.72.

Take ATCTCTAGGTAAAAATTCAGTGAATCCCGAGGAT: the PBM binding z-score was -0.215.

Regarding CCTACAGGGCCACGAAAGGTCATTGATTCAGTGA, the PBM binding z-score is 5.83.

Turning to CGTCCAAGGTCAATGCTAGGTCAGTGAGAGCATT, the PBM binding z-score was 5.68.

The record behind these values is the supplement of paper PMC6555819.
